Screen size: about 5,500 compounds; about 2,000 (36%) were called active. About 18% were inconclusive and are not listed. No stated cut-off is given here; in the data, active means normalized growth mostly below about 0.91 (no sharp cut-off); inconclusive means no clear call, values can overlap the other calls; inactive means mostly above about 0.92. The list shows a part of the results.
Assay: chemical genetic growth profiling, strain panel (AID 1159580);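 further: tested at 20 µM; growth read once vehicle control cultures reached saturation at 30 °C; 1 = growth at the plate median or of vehicle wells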
Conditions: S. cerevisiae deletion strains, growth OD
[1] = locus YAL013W, strain DEP1, stronger effect = lower value
[2] = locus YAL040C, strain CLN3, stronger effect = lower value
[3] = locus YCL061C, strain MRC1 (second series), stronger effect = lower value
[4] = locus YDR363W, strain ESC2, stronger effect = lower value
[5] = locus YER002W, strain NOP16, stronger effect = lower value
[6] = locus YGR078C, strain PAC10, stronger effect = lower value
[7] = locus YJR075W, strain HOC1, stronger effect = lower value
[8] = locus YNL175C, strain NOP13, stronger effect = lower value
[9] = locus YNL197C, strain WHI3, stronger effect = lower value
[10] = locus YNL224C, strain SQS1, stronger effect = lower value
[11] = locus YNL322C, strain KRE1, stronger effect = lower value
[12] = locus YOR083W, strain WHI5 (second series), stronger effect = lower value
[13] = locus YPL055C, strain LGE1, stronger effect = lower value
[14] = locus YMR307W, strain GAS1, stronger effect = lower value

Measured: normalized growth

CCCCc1ccc(C(=O)O)nc1
inactive: [1] 1.02 | [2] 0.992 | [3] 1 | [4] 1.02 | [5] 1.05 | [6] 1 | [7] 1.07 | [8] 0.988 | [9] 1.01 | [10] 0.979 | [11] 1.02 | [12] 1.05 | [13] 1.03

CN1C[C@@H](CS(=O)(=O)N(C)C)C[C@@H]2c3cccc4c3c(cn4C)C[C@H]21
inactive: [1] 1 | [2] 1.01 | [3] 1 | [4] 1.01 | [5] 1.01 | [6] 1.01 | [7] 1 | [14] 1.03 | [8] 1.01 | [9] 1.02 | [10] 1.01 | [12] 1.03

Cc1c(C)c(C)c(CO)c(C)c1C
inactive: [1] 0.988 | locus YBR229C, strain ROT2, stronger effect = lower value 1.01 | locus YDL101C, strain DUN1, stronger effect = lower value 1.01 | locus YDR150W, strain NUM1, stronger effect = lower value 0.981 | locus YEL061C, strain CIN8, stronger effect = lower value 0.996 | [6] 0.998 | locus YHR030C, strain SLT2, stronger effect = lower value 1.06 | locus YHR087W, strain rtc3, stronger effect = lower value 1.01 | locus YJL187C, strain SWE1, stronger effect = lower value 1 | locus YJR043C, strain POL32, stronger effect = lower value 1 | [7] 1.04 | locus YLR039C, strain RIC1, stronger effect = lower value 0.98 | locus YLR058C, strain SHM2 (second series), stronger effect = lower value 1.02 | locus YLR085C, strain ARP6, stronger effect = lower value 1.06 | locus YLR262C, strain YPT6, stronger effect = lower value 0.955 | locus YML094W, strain GIM5, stronger effect = lower value 0.996 | locus YMR219W, strain ESC1, stronger effect = lower value 1.01 | locus YMR263W, strain SAP30, stronger effect = lower value 0.993 | [14] 1.03 | locus YNL153C, strain GIM3, stronger effect = lower value 0.97 | locus YNL298W, strain CLA4 (second series), stronger effect = lower value 1.04 | [11] 1.01 | locus YNR030W, strain Alg12, stronger effect = lower value 1 | [13] 0.997 | locus YPL241C, strain CIN2, stronger effect = lower value 0.989 | locus YPR135W, strain CTF4, stronger effect = lower value 1

— PubChem BioAssay AID1159580 (chemical genetic matrix, 2015)
